Shown are actives, neighbours in structure and some others; about 8.8% of the full set was active somewhere.
HT1080-NT tox: kills 2HG-producing HT-1080-NT fibrosarcoma cells; HT-1080-NT fibrosarcoma viability, CellTiter-Glo ATP luminescence, 48 h; Potency, µM (highest dose often 46.1 µM), actives largely listed as cytotoxic; 360,000 tested, 1.6% active; AID 686970;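 further: NT is the 2HG producing partner of a matched IDH1 knockdown line; nearly all actives have a fitted effect of over 55% in size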
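A 48-hour cytotoxicity screen used HT-1080-NT cells plated 2 hours before compound delivery. ATP-based CellTiter-Glo luminescence measured viability, normalized to DMSO and no-cell controls.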
HT1080 IDH1KD tx: HT-1080 IDH1 knockdown cell toxicity (counter line); HT-1080 IDH1 knockdown viability, ATP luminescence, 48 h; Potency, µM (titrated, usually from 46.1 µM), usual class: cytotoxic; 360,000 tested, 2% active
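HT-1080-IDH1KD cells (IDH1 knocked down), 750/well in RPMI with 5% FBS, treated with compound 48 h at 37 degrees C. Viability by CellTiter-Glo luminescence, normalised to DMSO and no-cell wells; concentration-response curves classed.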
IL1B secr inh: inhibitors of inflammasome signaling (IL-1 beta secretion). THP-1 LPS/ATP IL-1B secretion, AlphaLISA, 16 h; active compounds read low. activity change, % at 57.5 µM. 360,000 tested, 4.7% active. AID 743279; in the data active means activity change below about -50%; inconclusive means mostly about -30% to -49%
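THP-1 cells pretreated 1 hr with compounds (up to 57.5 uM final), then stimulated with LPS (250 ng/mL final) plus ATP (1.25 mM final); secreted IL-1B measured by AlphaLISA after 16 hr, decreased signal indicating inhibition.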
KB-3-1 cytotox: KB-3-1 parental cell cytotoxicity. KB-3-1 viability, CellTiter-Glo ATP luminescence, 72 h. Potency, µM (top dose mostly 46.1 µM), usual class: cytotoxic. 400,000 tested, 1.4% active. AID 1347075; further: nearly all actives have a fitted effect of over 60% in size
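KB-3-1 parental drug-naive adenocarcinoma cells in DMEM/10% FBS, incubated 72 h at 37 C with pin-transferred compounds across a concentration series. Viability by CellTiter-Glo luminescence; concentration-response curves fitted after normalization.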
KB-V1 MDR tox: kills drug-selected multidrug resistant KB-V1 cells | KB-V1 MDR cells viability, CellTiter-Glo, 72 h | Potency, µM (highest dose often 46.1 µM), usual class: cytotoxic | 400,000 tested, 3.4% active; further: nearly all actives have a fitted effect of over 60% in size
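Potencies derive from concentration-effect curves fitted to normalized luminescence (CellTiter-Glo) of KB-V1 cells treated for 72 h at 37 degrees C in phenol-red-free DMEM containing 10% FBS.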
Hits are given with their value; - = inactive; ? = inconclusive; . = no result shown; [ ] = remark or other dose. Unless noted, the call rests on the fitted dose curve; in most records, active means well fitted curve in the direction sought with a large enough effect; inconclusive means small, poorly fitted or top-dose-only effect, or another doubt; inactive means no such curve, though single readings can be large; an effect the other way counts as inactive or inconclusive.

SMILES | HT1080-NT tox | HT1080 IDH1KD tx | IL1B secr inh | KB-3-1 cytotox | KB-V1 MDR tox
O=C(Nc1ccc2c(c1)OCO2)c1cc(C2CCCN(C(=O)CCCc3ccccc3)C2)on1 (stereo not drawn) | 16µM | ? | - | - | -
COc1ccc(Nc2nc3ccccc3n3cnnc23)cc1 | ? | ? | - | - | 13µM
CCCCCOC(=O)Nc1ccc(S(=O)(=O)Nc2cccc([N+](=O)[O-])c2)cc1 | ? | ? | -88.5 | - | -
Cc1cccc(CCNCc2c(C(=O)O)c(C)n(-c3ccccc3)c2C)c1 | - | - | - | - | -
CCOC(=O)COc1ccccc1/C=C1/NC(=O)NC1=O | - | - | ? | - | -
CCN(CC)C(=O)c1ccccc1NC(=O)CN1C(=O)c2ccccc2S1(=O)=O | - | - | - | - | -
O=C(/C=C/c1ccco1)N1CCN(S(=O)(=O)c2cccc([N+](=O)[O-])c2)CC1 | - | - | - | - | 23.1µM
CCNc1nc(NCc2ccco2)c2ccccc2n1 | . | . | . | - | -
Cc1sc2ncnc(N3CCN(S(=O)(=O)c4ccc(Br)cc4)CC3)c2c1C | - | - | - | ? | ?
CC(C)C[C@H]1CNC(=S)N1CC1CCCN1C[C@H](Cc1ccc(O)cc1)N1C[C@H](Cc2ccccc2)N(CC2CCCCC2)C1=S (stereo partly drawn) | ? | - | -53.7 | - | -
COC(=O)/C=C1\N/C(=N/c2nc(C)c3cc(OC)ccc3n2)NC1=O | - | ? | - | ? | -
CCOC(=O)c1[nH]c(C)c(CCC(=O)Nc2ccccc2OCC)c1C | . | . | . | - | -
CCOc1ccccc1NC(=O)Nc1ccc2c(c1)CCC2 | - | - | - | - | -
CN(C)C(CNC(=O)C1CC(=O)N(Cc2ccccc2)C1)c1ccccc1 (stereo not drawn) | - | - | - | - | -
COC(=O)[C@@]12C[C@@H](CC(=O)N3CCCC3)C(=O)N(Cc3ccccc3)C1=CCC(C)(C)C2 | - | - | - | - | ?
O=C1C(C=Nc2ccccc2)=C(O)c2ccccc21 | - | - | - | - | -
CCN(CC)C(=O)CSc1nc(-c2cccs2)cc(-c2cccs2)c1C#N | - | - | - | - | 18µM
CCOC(=O)Nc1sc2c(c1C(N)=O)CCCC2 | . | . | . | - | -
CSc1ccc2c(c1)N(CCC1CCCCN1C)c1ccccc1S2 (stereo not drawn) | 18.4µM | ? | - | - | ?
Cc1ccc(S(=O)(=O)N2CC3(O)CN(C(=O)OC(C)C)N(C(=O)OC(C)C)CC3(OC(=O)NCc3ccco3)C2)cc1 (stereo not drawn) | - | - | -56 | - | -
CCN(CC(=O)NC(C)(C)C)Cc1nc2c(Br)cc(Br)cc2c(=O)[nH]1 | - | ? | -100 | - | ?
FC(F)(F)c1cccc(-c2nn[nH]n2)c1 | - | - | - | - | -
COc1ccccc1NC(=O)Nc1nc(C(N)Cc2ccc(Cl)cc2)cs1 (stereo not drawn) | ? | ? | - | - | -
COc1ccccc1NC(=O)CN1CCN(C(=O)C2CCCO2)CC1 (stereo not drawn) | - | - | - | - | -
CCOC(=O)Cn1nc(C)n(-c2c(C)cccc2C)c1=O | - | - | -62 | - | -
SMILES | HT1080-NT tox | HT1080 IDH1KD tx | IL1B secr inh | KB-3-1 cytotox | KB-V1 MDR tox
CCOC(=O)c1c(C)[nH]c(C)c1C(=O)COC(=O)c1cc2ccccc2cc1O | - | ? | -67.0 | - | -
Cc1ccc2nc(Nc3ccc4[nH]c(=O)[nH]c4c3)c(-n3nc(C)cc3C)nc2c1 | ? | -[9.24 µM] | -90 | - | -
Cc1cc2nn(-c3cccc4ccccc34)nc2cc1NC(=O)c1cccs1 | - | - | ? | - | 16µM
CCOC(=O)/C=C/C(=O)OCC(=O)Nc1ccc(OC)c(Cl)c1 | - | - | ? | - | -
COc1ccc(-c2cc(C)no2)cc1S(=O)(=O)N1CCN(c2cccc(C)c2)C(C)C1 (stereo not drawn) | ? | ? | - | 11.6µM | ?
COC(=O)c1ccc(NC(=O)c2cc3cc4ccc(OC)c(Cl)c4nc3s2)cc1 | . | . | . | - | -
NC(=O)[C@H]1CC2(CC(c3cccc(NC(=O)COc4ccc(Cl)cc4)c3)=NO2)CN1C(=O)c1ccccc1C(=O)c1ccccc1 (stereo partly drawn) | - | - | ? | 21µM | -
CC(=O)c1ccc(OC(C)C)c(Cc2c(O)nc(N)[nH]c2=O)c1 | - | - | - | - | -
CN1CCN(c2ccccc2NC(=O)c2ccc(N3CCCC3)c([N+](=O)[O-])c2)CC1 | 13µM | ? | -78 | - | -
Cc1cc(C)cc(N(C(=O)c2snc(C(N)=O)c2N)C(C(=O)NCC2CCCO2)c2ccc(C)o2)c1 (stereo not drawn) | - | - | -51 | - | -
O=C(NNC1=C(C(=O)C(F)(F)F)CCC1)c1cccc(O)c1 | ? | 18µM | - | ? | -
O=c1ccc(C(F)(F)F)cn1Cc1cc(=O)n2ccsc2n1 | - | ? | - | - | -
O=C(CSc1nc2ccccc2c(=O)n1CCCN1CCOCC1)NC12CC3CC(CC(C3)C1)C2 | - | - | - | - | 9.2µM
Cc1ccc(NC2=C(N3CCCCC3)C(=O)c3ccccc3C2=O)cc1 | ? | ? | -68 | ? | -
COc1cc(-c2coc3c(C(=O)Nc4ccc(C(C)C)cc4)cccc23)ccc1O | ? | 20.6µM | - | - | -
CC(C)Cn1c(SCC(=O)N2CCN(S(=O)(=O)c3ccccc3)CC2)nc2ccccc21 | - | - | -52 | - | -
c1ccc(-c2cn(-c3ccccc3)c3[n+]2CCS3)cc1 | - | ? | - | ? | ?
CC(=O)c1ccc(NC(=O)CSc2nnc(-c3ccncc3)n2-c2ccccc2)cc1 | . | . | . | - | -
Cn1c(Oc2ccc(Cl)cc2)c(C=O)c2ccccc21 | ? | ? | -95 | 21µM | ?
COc1ccc(NC(=O)N(C)[C@H]2C[C@H]3c4[nH]c5ccc(-c6ccc(OC)cc6)cc5c4CCN3C(=O)[C@H]2[C@H](C)O)cc1 | 23µM | 16µM | - | ? | -
C(=N\N=C\c1ccccn1)/c1ccccn1 | - | - | - | - | -
COc1ccc(Br)cc1CNC(=O)CSc1cc(=O)n(C)c2ccccc12 | . | . | . | - | -
Cc1[nH]c2ccccc2c1C(=O)COC(=O)Cn1cnc2ccccc21 | - | - | - | - | -
CCc1cc(=O)oc2cc(OS(C)(=O)=O)ccc12 | - | - | - | - | -
COc1ccc(Cl)cc1C=CC=Nc1ccccc1O | - | - | ? | - | ?
CCN(CC)S(=O)(=O)c1ccc(N2CCCC2)c(NC(=O)Cc2c(F)cccc2Cl)c1 | - | - | - | - | -
O=C(NNC(=O)C12CC3CC(CC(C3)C1)C2)c1ccccn1 | - | ? | -97 | ? | -
c1ccc(-c2nc(NCCCn3ccnc3)c3oc4ccccc4c3n2)cc1 | ? | ? | -79 | ? | 5.8µM
CN(C(=O)Nc1ccc(F)cc1)[C@H]1C[C@H]2c3[nH]c4ccccc4c3CCN2C(=O)[C@H]1CO | - | - | - | - | -
Cc1ccc(C(=O)NNc2c3ccccc3nc3ccccc23)cc1 | - | ? | -98 | ? | -

Screening results (PubChem BioAssay)
